Reference: PubChem BioAssay (NCI)
About 83,000 compounds went through this panel and 20% of them were active in at least one assay; those are over-represented in the sample as a whole.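 Each cell line was grown in a 96-well plate and treated with one concentration of compound for 48 hours. Values below 10 were considered active.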 A number with no mark means an inactive call. Calls of active or inactive are those of the source.

System: RPMI-8226 leukemia
Test: NCI-60 one-dose screen, 48 h (100 = growth as untreated, 0 = no growth, -100 = all killed)
Conditions: 100 µM

| SMILES | growth |
| --- | --- |
| CN(C)C(=O)c1ccc(SC(=S)NCc2ccccc2)cc1 | -27.3% (active) |
| COc1ccc(-c2cscc2N)cc1 | 23.7% |
| O=C(Nc1c(Cl)cccc1Cl)Oc1cccc2cccnc12 | 2.58% (active) |
| O=C(Nc1cccc(Br)c1)Oc1cccc2cccnc12 | 1.75% (active) |
| O=C(O)c1c(Cl)c(Cl)c(Cl)c(Cl)c1-c1c2cc(I)c(=O)c(I)c-2oc2c(I)c(O)c(I)cc12 | 24.3% |

System: OVCAR-8 ovarian
Test: as above
Conditions: 10 µM unless noted

| SMILES | growth |
| --- | --- |
| O=[N+]([O-])c1ccc2c(N=Nc3ccc4ccccc4c3O)c(O)cc(S(=O)(=O)O)c2c1 | 70.5% |
| O=C(Nc1cccc(Br)c1)Oc1ccc(Cl)c2cccnc12 | 16% [100 µM] |
| Oc1c(Cl)cc(Cl)c2cccnc12 | 41.2% |
| COC(=O)[C@@]12OC[C@]34[C@H]([C@@H](O)[C@@H]1O)[C@@]1(C)[C@H](O)C(=O)C=C(C)[C@@H]1C[C@H]3OC(=O)C(OC(C)=O)[C@@H]24 (stereo partly specified) | -18.6% (active) |
| CNC(=O)N/N=C/c1ccc([N+](=O)[O-])o1 | 96.5% |
| O=C1C2=C(Nc3cc([N+](=O)[O-])ccc3N2)OC1c1c2ccccc2cc2ccccc12 (stereo unspecified) | 47.5% |
| COc1cc(/C=C(/C)C[N+](=O)[O-])ccc1O | 94.7% |
| O=C(O)c1ccc2c3c(ncnc13)-c1ccccc1C2=O | 79.9% |
| Cc1ccc2nc(C[n+]3ccc4ccccc4c3)ccc2c1 | 57.8% |
| C=C(Cl)C(=NC(C)(C)C)Nc1ccccc1C | 89.2% |
| O=C1OCc2cccc3cccc1c23 | 101% |
